Assay results reported in PubChem BioAssay AID1159580 (chemical genetic matrix, 2015).
About 2,000 (36%) of roughly 5,500 compounds were called active. Another 18% or so got no clear call; they are omitted. Rule as the data show it: active = normalized growth mostly below about 0.91 (no sharp cut-off); inconclusive = no clear call, values can overlap the other calls; inactive = mostly above about 0.92. This is one part of the list.

Assay: chemical genetic growth profiling, strain panel (AID 1159580);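 also: tested at 20 µM; growth read once vehicle control cultures reached saturation at 30 °C; 1 = growth at the plate median or of vehicle wells; lower values mean less growth of the strain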
Details: growth OD
[1] = S. cerevisiae deletion strains, locus YAL013W, strain DEP1, active compounds read low
[2] = S. cerevisiae deletion strains, locus YBR229C, strain ROT2, active compounds read low
[3] = S. cerevisiae deletion strains, locus YCL061C, strain MRC1, active compounds read low
[4] = S. cerevisiae deletion strains, locus YDL101C, strain DUN1, active compounds read low
[5] = S. cerevisiae deletion strains, locus YDL134C, strain PPH21, active compounds read low
[6] = S. cerevisiae deletion strains, locus YDR150W, strain NUM1, active compounds read low
[7] = S. cerevisiae deletion strains, locus YEL061C, strain CIN8, active compounds read low
[8] = S. cerevisiae deletion strains, locus YGR078C, strain PAC10, active compounds read low
[9] = S. cerevisiae deletion strains, locus YHR030C, strain SLT2, active compounds read low
[10] = S. cerevisiae deletion strains, locus YHR087W, strain rtc3, active compounds read low
[11] = S. cerevisiae deletion strains, locus YJL187C, strain SWE1, active compounds read low
[12] = S. cerevisiae deletion strains, locus YJR043C, strain POL32, active compounds read low
[13] = S. cerevisiae deletion strains, locus YJR075W, strain HOC1, active compounds read low
[14] = S. cerevisiae deletion strains, locus YLR039C, strain RIC1, active compounds read low
[15] = S. cerevisiae deletion strains, locus YLR058C, strain SHM2 (second series), active compounds read low
[16] = S. cerevisiae deletion strains, locus YLR085C, strain ARP6, active compounds read low
[17] = S. cerevisiae deletion strains, locus YLR262C, strain YPT6, active compounds read low
[18] = S. cerevisiae deletion strains, locus YML094W, strain GIM5, active compounds read low
[19] = S. cerevisiae deletion strains, locus YMR219W, strain ESC1, active compounds read low
[20] = S. cerevisiae deletion strains, locus YMR263W, strain SAP30, active compounds read low
[21] = S. cerevisiae deletion strains, locus YMR307W, strain GAS1, active compounds read low
[22] = S. cerevisiae deletion strains, locus YNL153C, strain GIM3, active compounds read low
[23] = S. cerevisiae deletion strains, locus YNL298W, strain CLA4 (second series), active compounds read low
[24] = S. cerevisiae deletion strains, locus YNL322C, strain KRE1, active compounds read low
[25] = S. cerevisiae deletion strains, locus YNR030W, strain Alg12, active compounds read low
[26] = S. cerevisiae deletion strains, locus YOL006C, strain TOP1, active compounds read low
[27] = S. cerevisiae deletion strains, locus YPL055C, strain LGE1, active compounds read low
[28] = S. cerevisiae deletion strains, locus YPL241C, strain CIN2, active compounds read low
[29] = S. cerevisiae deletion strains, locus YPR135W, strain CTF4, active compounds read low
[30] = S. cerevisiae strains, strain wild type, active compounds read low

Measured: normalized growth

COC(=O)c1cccnc1Sc1ccc(C)cc1
inactive: [1] 0.947 | [2] 0.97 | [3] 0.968 | [4] 0.991 | [5] 0.958 | [6] 0.904 | [7] 0.956 | [8] 0.954 | [10] 0.974 | [11] 0.967 | [12] 0.95 | [13] 0.989 | [14] 0.913 | [15] 0.966 | [17] 0.961 | [18] 0.97 | [19] 0.958 | [20] 0.962 | [21] 0.686 | S. cerevisiae deletion strains, locus YNL128W, strain TEP1, active compounds read low 0.98 | [22] 0.991 | [23] 0.917 | [24] 0.965 | [25] 0.928 | [27] 0.812 | [30] 0.965
active: [9] 0.432 | [16] 0.666 | [26] 0.684 | [28] 0.769 | [29] 0.61

Cc1ccc(SC(=O)c2cccnc2Oc2ccccc2)cc1
active: [14] 0.723 | [17] 0.679
inactive: [1] 0.972 | [2] 0.988 | [3] 0.989 | [4] 1.03 | [5] 0.983 | [6] 1.02 | [7] 0.965 | [8] 0.992 | [9] 0.815 | [10] 0.953 | [11] 0.98 | [12] 0.992 | [13] 0.985 | [15] 0.992 | [16] 0.818 | [18] 0.949 | [19] 0.993 | [20] 0.984 | [22] 0.982 | [23] 0.925 | [24] 0.983 | [25] 0.91 | [27] 0.939 | [28] 0.94 | [29] 0.723 | [30] 0.952

Cc1ccc(Sc2ncccc2C(=O)NCC(=O)O)cc1
inactive: [1] 1.03 | [2] 1.02 | [4] 1.04 | [5] 0.999 | [6] 1.03 | [7] 1.01 | [8] 1.04 | [9] 1.06 | [10] 0.994 | [12] 0.962 | [13] 1.02 | [14] 1 | [15] 1.02 | [16] 1.02 | [17] 1.01 | [18] 0.992 | [19] 1.01 | [20] 1.02 | [22] 1.03 | [23] 1.02 | [24] 1.01 | [25] 1.02 | [26] 1.04 | [27] 1.01 | [28] 0.996 | [29] 1.08

CC(C)(C)c1ccc(Oc2ncccc2NC(=O)c2ccccc2C(F)(F)F)cc1
inactive: [1] 0.986 | [2] 1.01 | [4] 1.02 | [5] 0.996 | [6] 1.06 | [7] 1 | [8] 0.992 | [9] 0.934 | [10] 1 | [11] 0.998 | [12] 0.948 | [13] 0.988 | S. cerevisiae deletion strains, locus YKL190W, strain CNB1, active compounds read low 1 | [14] 0.982 | [15] 0.986 | [16] 0.972 | [17] 0.967 | [18] 1.03 | [19] 0.999 | [20] 1.01 | [21] 0.876 | [22] 1 | [23] 0.987 | [24] 1 | [25] 0.993 | [27] 0.996 | [28] 0.987 | [29] 0.984
